Screening data: PubChem BioAssay, National Center for Advancing Translational Sciences (NCATS)
AMA1 RON2 block = qHTS for Inhibitors of AMA1-RON; Towards Development of Antimalarial Drug Lead: Primary Screen; AlphaScreen AMA1-biotinylated RON2 peptide binding; Potency, µM (series often up to 58.2 µM), without a hit: at the highest dose activity change, negative = inhibition, hits mostly inhibitors; AID 720542, 2013; 360,000 tested, 0.2% active; Plasmodium falciparum AMA1 (3D7) - RON2 peptide interaction;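 note: 0% = vehicle wells and -100% = peptide control; nearly all actives have a fitted effect of over 45% in size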
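AMA1 (3D7) with his tag at 25 nM final met compounds first, then biotinylated RON2 peptide at 25 nM; detection used donor plus acceptor beads, 10 µg/mL apiece, read by AlphaScreen after 30 min at room temperature.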
HCV inhibitor = qHTS Assay for Inhibitors of Hepatitis C Virus (HCV); Potency, µM (top dose mostly 41.8 µM), for the others: top-dose activity change, negative = inhibition, usual class: inhibitors; 340,000 tested, 3.4% active; Huh7.5.1 HCVcc-Cre infection, luciferase reporter, 44 h
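Compounds are dispensed onto cells plated 4 h earlier at 1,000 per well, with HCVcc-Cre virus (about 0.5 moi) added next. Following 44 h of culture, luminescent signal is measured for 15 sec after 15 min with substrate at room temperature.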
Pf growth 48h = Primary qHTS for delayed death inhibitors of the malarial parasite plastid, 48 hour incubation | 310,000 tested, 5.9% active | Potency, µM (series often up to 28.7 µM), for inactives: at the top dose activity change, negative = inhibition, hits mostly inhibitors | P. falciparum luciferase growth in erythrocytes, 48 h
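Here the parasites carry a stable luciferase gene and grow inside erythrocytes in Albumax-based RPMI medium with compound for one erythrocytic cycle. Activity is scored as loss of luminescent signal.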
AmpC detergent = qHTS Inhibitors of AmpC Beta-Lactamase (assay with detergent) | AmpC hydrolysis of nitrocefin, absorbance 480 nm, 0.01% Triton | AID 485294, 2010 | Potency, µM (doses to about 114 µM), for the others: at the highest dose activity change, negative = inhibition, most hits filed as inhibitors | 370,000 tested, 0.041% active;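 note: 0% = no-compound wells and -100% = no-enzyme wells; nearly all actives have a fitted effect of over 25% in size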
Target sequence (P00811 whole entry, looked up): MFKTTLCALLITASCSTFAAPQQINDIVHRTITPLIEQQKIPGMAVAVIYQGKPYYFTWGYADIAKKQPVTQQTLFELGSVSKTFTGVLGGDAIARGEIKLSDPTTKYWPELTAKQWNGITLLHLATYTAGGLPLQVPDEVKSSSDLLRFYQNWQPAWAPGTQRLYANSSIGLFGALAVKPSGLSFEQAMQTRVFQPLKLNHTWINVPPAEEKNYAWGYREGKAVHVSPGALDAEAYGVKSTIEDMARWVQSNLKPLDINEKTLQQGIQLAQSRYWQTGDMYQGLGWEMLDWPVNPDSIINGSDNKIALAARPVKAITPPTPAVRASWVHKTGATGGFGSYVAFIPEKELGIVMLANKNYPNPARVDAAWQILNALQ
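AmpC (5.3 nM in the dispensed reagent) in 20 mM phosphate pH 7.0 with 0.01% (detergent screen) or 0.0001% Triton X-100 was preincubated with compounds for 15 min at room temperature. Nitrocefin was then added from an 800 uM solution, and hydrolysis was followed at 480 nm.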
Pf growth 96h = Primary qHTS for delayed death inhibitors of the malarial parasite plastid, 96 hour incubation; P. falciparum luciferase reporter growth, 96 h; Potency, µM (doses to about 28.7 µM), for the others: at the top dose activity change, negative = inhibition, hits mostly inhibitors; 320,000 tested, 6.9% active
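Infected RBCs, 2% Hct / 0.05% parasitemia final; luciferase-reporter P. falciparum; cpd 96 h, 37 C, 5% CO2; luciferase detection reagent; luminescence.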
AmpC inh no detg = qHTS Inhibitors of AmpC Beta-Lactamase (assay without detergent). Potency, µM (titrated, usually from 57.1 µM), for inactives: at the highest dose activity change, negative = inhibition, hits mostly inhibitors. AmpC nitrocefin hydrolysis, absorbance 480 nm, 0.0001% Triton. P00811. AID 485341, 2010. 330,000 tested, 0.52% active;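 note: plate controls were no compound for no effect and no enzyme for full effect; nearly all actives have a fitted effect of over 20% in size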
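AmpC (5.3 nM in the dispensed reagent) in 20 mM phosphate pH 7.0 with 0.01% (detergent screen) or 0.0001% Triton X-100 was preincubated with compounds for 15 min at room temperature. Nitrocefin was then added from an 800 uM solution, and hydrolysis was followed at 480 nm.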
* marks the source's active call; other numbers are inactive results; ? = inconclusive; / = no result given; ! = a repeat was not active; [ ] = dose if it differs, or a comment. Hits are enriched below; roughly 11% of the tested compounds scored in any of these assays. Calls come from the whole dose curve; as a rule, active = well fitted curve in the direction sought with a large enough effect; inconclusive = small, poorly fitted or top-dose-only effect, or another doubt; inactive = no such curve, though single readings can be large; an effect the other way counts as inactive or inconclusive. Unless noted, % is set by controls: 0 for no effect and ±100 for the full control effect; potency is the fitted concentration of half-maximal effect.

SMILES	AMA1 RON2 block	HCV inhibitor	Pf growth 48h	AmpC detergent	Pf growth 96h	AmpC inh no detg
Cn1cc(C(N)=O)c2ccccc21	5.9%	15.8%	38.9%	1.6%	70.9%	1.0%
CC(=O)Nc1ccccc1-c1nc2ccccc2n(C(C)C(=O)Nc2cccc(C)c2C)c1=O (centres undefined)	/	/	/	-6.1%	/	/
Cc1onc(-c2ccc(Cl)cc2)c1-c1ccnc(SCC(=O)Nc2cc(Cl)cc(Cl)c2)n1	31.7%	15.8µM*	?	9.5%	?	-19.7%
N[C@@H](Cc1ccc(N(CCCl)CCCl)cc1)C(=O)O	-8.1%	?	?	-0.6%	9.53µM*!	-17.6%
CN1CC(c2ccc(Cl)c(Cl)c2)[C@@]2(COc3ccccc3C2=O)[C@@]12C(=O)Nc1ccccc12 (some centres undefined)	-9.2%	11.2µM*	3.29µM*	11.6%	2.08µM*	-12.1%
CCOC(=O)C1CCN(c2nc3c(S(=O)(=O)c4ccc(Br)cc4)nnn3c3ccsc23)CC1	/	/	/	18.0%	/	/
O=CCCCC=O	/	/	15.1µM*	/	12µM*	/
O=C(c1ccc2c(c1)OCO2)C1CCCN(Cc2ccc(F)c(F)c2)C1 (centres undefined)	-15.6%	-27.8%	6.8%	1.0%	?	-4.7%
Cc1cc2cc(C(=O)N3CCc4c([nH]c5ccccc45)C3c3ccccn3)ccc2o1 (centres undefined)	-8.6%	?	10.4µM*	1.8%	9.28µM*	41.3%
CC(Nc1ccc(F)cc1F)C(=O)NC(=O)NC1CCCCC1 (centres undefined)	-0.7%	7.2%	-22.3%	-12.0%	-1.9%	-10.6%[11.4 µM]
COc1ccc(N2CCN(C(=O)c3ccc(-c4nc(COc5ccccc5)c(C)o4)cc3)CC2)cc1	/	/	/	0.1%	/	/
Cc1ccc(S(=O)(=O)N2CCN(Cc3nnc(-c4c(-c5ccccc5)noc4C)o3)CC2)cc1	3.0%	?	?	1.1%	?	236.8%
COCCNC(=O)CCN1C(=O)c2cccnc2Oc2ccc(C)cc21	/	/	/	-2.0%	/	/
CCCCCCCCCCOC(=O)Cn1c(COc2ccc(OC)cc2)[n+](C)c2ccccc21	-3.9%	?	4.15µM*	0.3%	4.65µM*!	119.1%
S=C1NC2=C(CCC/C2=C\c2ccccc2)C(c2ccccc2)N1 (centres undefined)	-5.9%	?	-22.4%	-12.3%	?	11.2µM*
COc1ccc(Cl)cc1NC(=S)N(CCCN1CCOCC1)Cc1cn(C)c2ccccc12	?	10µM*	?	-6.6%	12.9%	169.5%
Cn1c(=O)c2c(nc(N3CCN(Cc4ccccc4)CC3)n2CCCc2ccccc2)n(C)c1=O	-3.0%	?	3.7µM*	2.8%	6.57µM*	9.5%
Cc1ccc(NC(=O)C2CCN(c3nc4ccccc4[nH]3)CC2)cc1Cl	/	/	/	-6.2%	/	/
CC(C)Oc1ccc(CNC(=O)c2ccc3c(c2)N(Cc2ccc(F)cc2)CCS3)cc1	/	/	/	22.7%	/	/
COC(=O)CCC(=O)OC1(C)C(=O)C=C2C=C(C3CC3)N(Cc3ccc(OC)cc3)C=C2C1=O (centres undefined)	-0.8%	3.55µM*	?	-0.7%	?	69.4%
CC1CN(C(=O)c2ccc3c(c2)OCO3)CC(C)O1 (centres undefined)	-0.1%	-9.3%	/	-6.1%	-15.9%	-10.7%
CCN(CC)c1nn2c(=O)c(C(=O)NCc3ccc(N(C)C)cc3)cnc2s1	/	/	/	23.9%	/	/
COc1ccc(CNC(=O)CN2CCC(C(=O)c3ccc(OC)cc3)CC2)cc1	-10.6%	12.6µM*	?	-11.9%	/	36.0%
COc1cnc(-c2ccccn2)nc1Oc1ccc(Cl)c2ccccc12	74.8%	?	2.08µM*	-5.8%	6.57µM*	33.4%
Cc1cc2ncn(C(=O)c3ccc4c(c3)OCO4)c2cc1C	3.4%	18.4%	34.9%	3.0%	2.94µM*	-11.4%
SMILES	AMA1 RON2 block	HCV inhibitor	Pf growth 48h	AmpC detergent	Pf growth 96h	AmpC inh no detg
Cn1nc(C(C)(C)C)c([N+](=O)[O-])c1C(=O)Nc1ccc(Br)cc1	0.8%	12.6µM*	?	-9.8%	?	-36.3%
Cc1ccccc1Cn1c(O)c(N=NC(=S)Nc2ccccc2F)c2ccccc21	9.1%	2.24µM*	1.47µM*	1.4%	6.3%	-39.0%
CC(C)(C)c1ccc(C(=O)N2CCCCCC2=O)cc1	-1.5%	-16.7%	5.22µM*	-4.6%	6.4%	-12.9%
Cc1ccccc1S(=O)(=O)c1c(C)cc(C)n(C(C)C)c1=O	0.0%	-21.5%	-20.9%	-2.3%	?	-2.1%
O=C(NC1CCCCCC1)C1c2ccccc2C(=O)N1Cc1ccccc1Cl (centres undefined)	/	/	/	18.8%	/	/
COc1cc(CC(=O)O)c(C(C)=O)cc1OC	-4.4%	19.7%	7.1%	-8.3%	3.7µM*	-12.9%
O=C(NCc1ccco1)c1ccccc1NS(=O)(=O)c1ccc2c(c1)OCCO2	2.1%	?	16.5µM*	-1.6%	/	/
OC(c1ccc(F)cc1)C(c1ccccc1)N1CCOCC1 (centres undefined)	7.5%	-1.2%	3.8%	2.7%	1.85µM*	/
O=C(Nc1cccc(OCC(=O)N2CCOCC2)c1)c1cccc([N+](=O)[O-])c1	4.5%	8.6%	14.8%	-4.6%	7.38µM*	-24.7%
COC(=O)c1cccc(CN2C(=O)SC(Nc3ccc(Br)cc3)C2=O)c1 (centres undefined)	/	/	/	3.1%	/	/
O=C(CCn1nnc2ccccc21)Nc1nnc(Cc2ccc(F)cc2)s1	1.2%	5.3%	-4.6%	?	/	-8.6%
CC1CCCN(C(=O)C(C)Nc2cc(Cl)ccc2N2CCOCC2)C1 (centres undefined)	-19.9%	-7.6%	?	-1.3%	0.657µM*	167.3%
Nc1ccc(N(CCO)CCO)cc1	-23.0%	18.5%	?	6.3%	33.3%	-12.9%
Cc1nc(SCc2nc3ccccc3[nH]2)c2oc3ccccc3c2n1	-2.9%	25.1µM*	?	-0.4%	?	81.1%
Cc1[nH]c2ccc(C(=O)N3CCN(c4ccccc4F)CC3)cc2c1C	/	/	/	-4.4%	/	/
COc1ccccc1-n1cc(-c2ccc(Br)cc2)[nH]c1=S	5.0%	-28.0%	?	10.1%	11.5%	-21.9%
CC(C)Cn1c(NCCN(C)C)nc2c1c(=O)[nH]c(=O)n2C	0.0%	2.5%	16.6%	-5.2%	/	-10.9%
